Measured values as given in PubChem BioAssay.

Test: Plasmodium falciparum growth inhibition, primary screen, strain 3D7, DAPI fluorescence, 100 nL (AID 1184);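 note: parasites grown inside human red blood cells in medium with human serum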
Conditions: P. falciparum 3D7 growth, 3 d, higher = more signal

SMILES | z-score
Cc1ccc(S[C@]2(C(=O)O)CC(=O)N(Cc3ccccc3)[C@@H]2c2ccc(CO)cc2I)cc1 | -0.58
COC(=O)[C@@H]1CCCN1C(=O)[C@@H](C)CO | -1.35
CN1C(=O)C2C=CC(C(O)c3ccc(Br)cc3)N(N(c3ccccc3)c3ccccc3)C2C1=O (stereo not given) | -0.233
C[C@H](c1ccccc1)N1C(=O)[C@H]2[C@H]3[C@H](O)[C@H](O)CC(=O)[C@@H]3CC[C@H]2C1=O | 0.0307
CC(=O)OC[C@H]1O[C@@H](ON=C(C)CCN2CCc3nc(-c4ccccc4)c(-c4ccccc4)cc3C2)[C@H](OC(C)=O)[C@@H](OC(C)=O)[C@@H]1OC(C)=O | -1.08
CCc1cc2c(nc1CC)CCN(CCC(C)=NOC(C)CN1CCCc3nc(C)c(C)cc31)C2 (stereo not given) | 0.74
COC(=O)CC=C[C@@H](C)[C@@H](C=NO[C@H](C)c1cn([C@@H]2COC[C@H]2O)nn1)OC | 0.354
CO[C@H]1COC(=O)CC=C[C@H](C)[C@@H](NS(=O)(=O)c2ccc(C)cc2)COC(=O)CC=C[C@@H]1C | -0.648
COc1ccc(O[C@H]2C=C[C@@H](c3ccccc3)O[C@@H]2COC(=O)CCC(C)=NO[C@H](C)c2cn([C@@H]3COC[C@H]3O)nn2)cc1 | -1.52
CO[C@H]1COC(=O)[C@@H]2CCCN2C(=O)CC=C[C@@H](C)[C@H](OC)COC(=O)CC=C[C@@H]1C | 0.372
C#CCCCON=C1C[C@@H](O)[C@@H](O)[C@@H]2[C@@H]3C(=O)N(Cc4ccccc4)C(=O)[C@@H]3CC[C@H]12 | -0.677
COC(=O)CC=C[C@@H](C)[C@H](OC)c1ccccc1Br | 0.805
C[C@@H](c1ccccc1)N1C(=O)[C@H]2[C@H]3[C@H](O)[C@H](O)CC(=NOC[C@@H](O)COCc4ccco4)[C@@H]3CC[C@H]2C1=O | -0.842
O=C1[C@H]2[C@H]3[C@H](O)[C@H](O)CC(=NOC[C@@H](O)COCc4ccco4)[C@H]3CC[C@H]2C(=O)N1C1CCCCC1 | -1.24
CC[C@@H](c1ccccc1)n1c(=O)n2n(c1=O)[C@H]1[C@H](O)[C@@H]3O[C@@H]3C(=NOCC=C(C)CCC=C(C)C)[C@H]1CC2 | -0.444
C[C@H]1Cc2c(-c3ccccc3)nc3c(c2CO1)CN(CCOc1ccccc1)CC3 | 1.18
CCOC(=O)C1=CC[C@H]2C(=O)N(CC)C(=O)[C@@H]12 | -0.239
COC(=O)[C@@]1(Cc2ccccc2)[C@H]2c3cc(C(=O)N4CCCC4)n(Cc4ccccn4)c3C[C@H]2CN1C(=O)c1ccccc1 | -1.5

SMILES | z-score
CC(=O)OC[C@H]1O[C@H](CCON=C(C)CCN2CCc3nc(-c4ccccc4)c(-c4ccccc4)cc3C2)C=C[C@@H]1OC(C)=O | -0.697
COC(=O)C1=C(C)[C@@H](O)[C@@H](C)[C@H](c2c(OC)c(OC)c(C)c(OC)c2OC)O1 | -0.717
CC(=O)O[C@H]1C2=C(C(=O)[C@@H]3O[C@@H]31)[C@H]1C(C)O[C@@H]2[C@@]23C(=O)[C@@H]4O[C@@H]4[C@@H](O)C2=CO[C@H](C)[C@@H]13 (stereo not given in full) | -0.771
CC(=O)OC[C@H]1O[C@H](C#CCCCc2ccccc2)C=C[C@@H]1OC(C)=O | -0.107
C[C@@H](c1ccccc1)N1C(=O)[C@H]2[C@H]3[C@H](O)C=CC(=O)[C@@H]3CC[C@H]2C1=O | -0.173
CC(CCN1CCc2nc(-c3ccccc3)c(-c3ccccc3)cc2C1)=NOC[C@@H](C)[C@H](OCc1ccccc1)C(C)C | -0.784
CO[C@@H]1COC(=O)CC=C[C@@H](C)COC(=O)[C@H](COCc2ccccc2)NC(=O)CC=C[C@H]1C | -1.02
CCN1C(=O)[C@H]2[C@H]3[C@H](O)[C@H](O)CC(=NOCc4ccccc4)[C@@H]3CC[C@H]2C1=O | -0.165
COC(=O)[C@@H]1CC[C@H](C)[C@@H](c2ccc(C)cc2)N1C(=O)c1ccc(C=NOC[C@@H](O)COCc2ccco2)cc1 | -2.31
COc1ccc(O[C@@H]2[C@H](O)CO[C@H]2C=CC#Cc2ccccc2)cc1 | -0.456
CC[C@@H](c1ccccc1)n1c(=O)n2n(c1=O)[C@H]1[C@H](O)[C@@H]3O[C@@H]3C(=NOCC(C)C)[C@H]1CC2 | -0.265
COC(=O)[C@H](C)NC(=O)CCC1CC(OC(=O)NCc2cccc3ccccc23)CC2(CCCC(COC(=O)NCCc3ccc(Cl)cc3)O2)O1 (stereo not given in full) | -1.79
CCCCCCc1nc(CCCc2cc3c(c(CCCCCC)n2)[Si](C(C)C)(C(C)C)O[C@H]3c2ccccc2)cc2c1[Si](C(C)C)(C(C)C)O[C@H]2c1ccccc1 | -0.607
CC(=O)OC[C@H]1O[C@@H](ON=C[C@@H](C)[C@H](OCc2ccccc2)C(C)C)[C@H](OC(C)=O)[C@@H](OC(C)=O)[C@@H]1OC(C)=O | 0.317
CC(C)CON=C1C[C@@H](O)[C@@H](O)[C@@H]2[C@@H]3C(=O)N([C@@H](C)c4ccccc4)C(=O)[C@@H]3CC[C@H]12 | 0.529
C#CCCCON=C1C[C@@H](O)[C@@H](O)[C@@H]2[C@@H]3C(=O)N(CCC(=O)OCC)C(=O)[C@@H]3CC[C@@H]12 | 0.165
O=C1CCCC=C1C(O)CCOCc1ccccc1 (stereo not given) | -0.929
